Assay results as given in PubChem BioAssay AID1159580 (chemical genetic matrix, 2015).
Where “and” joins values, the source holds several entries; their conditions need not be identical. Equal entries are not always repeated. About 2,000 (36%) of roughly 5,500 compounds were called active. Not shown: some 18% with an inconclusive outcome. Cut-off read from the data, not from the text of the source: active = normalized growth mostly below about 0.91 (no sharp cut-off); inconclusive = no clear call, values can overlap the other calls; inactive = mostly above about 0.92. This is one part of the list.

Assay: chemical genetic growth profiling, strain panel (AID 1159580);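 note: tested at 20 µM; growth read once vehicle control cultures reached saturation at 30 °C; 1 = growth at the plate median or of vehicle wells; lower values mean less growth of the strain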
Conditions: S. cerevisiae deletion strains, growth OD

Measured: normalized growth

CC1(C)C2CC(=O)O[C@@]3(C)C4=CC(=O)O[C@@H](c5ccoc5)[C@]4(C)CCC3[C@@]2(C)C=C[C@H]1O (stereo partly drawn)
inactive: locus YAL013W, strain DEP1, active compounds read low 0.997 | locus YAL021C, strain ccr4, active compounds read low 0.993 | locus YAL026C, strain drs2, active compounds read low 0.98 | locus YAL030W, strain snc1, active compounds read low 0.978 | locus YBL061C, strain skt5, active compounds read low 0.986 | locus YBR009C, strain hhf1, active compounds read low 0.991 | locus YBR021W, strain FUR4, active compounds read low 1.01 | locus YBR023C, strain chs3, active compounds read low 0.97 | locus YBR171W, strain sec66, active compounds read low 0.966 | locus YBR229C, strain ROT2, active compounds read low 1.01 | locus YBR231C, strain swc5, active compounds read low 0.985 | locus YBR279W, strain paf1, active compounds read low 0.985 | locus YCL011C, strain gbp2, active compounds read low 0.967 | locus YCL016C, strain dcc1, active compounds read low 1.01 | locus YCL029C, strain bik1, active compounds read low 0.989 | locus YCL061C, strain MRC1, active compounds read low 0.999 | locus YCL069W, strain vba3, active compounds read low 0.971 | locus YCR088W, strain abp1, active compounds read low 0.974 | locus YDL005C, strain med2, active compounds read low 0.975 | locus YDL035C, strain GPR1, active compounds read low 1.03 | locus YDL040C, strain nat1, active compounds read low 0.974 | locus YDL074C, strain BRE1, active compounds read low 1.01 | locus YDL101C, strain DUN1, active compounds read low 0.999 | locus YDL134C, strain PPH21, active compounds read low 1.01 | locus YDL185W, strain tfp1, active compounds read low 0.999 | locus YDL192W, strain arf1, active compounds read low 0.988 | locus YDR001C, strain nth1, active compounds read low 0.99 | locus YDR069C, strain doa4, active compounds read low 0.98 | locus YDR101C, strain arx1, active compounds read low 1 | locus YDR137W, strain rgp1, active compounds read low 1.01 | locus YDR159W, strain sac3, active compounds read low 0.953 | locus YDR162C, strain NBP2, active compounds read low 0.998 | locus YDR195W, strain ref2 0.961 | locus YDR297W, strain sur2, active compounds read low 0.983 | locus YDR318W, strain mcm21, active compounds read low 0.989 | locus YDR334W, strain swr1, active compounds read low 0.981 | locus YDR335W, strain msn5, active compounds read low 0.979 | locus YDR388W, active compounds read low 0.99 | locus YDR392W, strain spt3, active compounds read low 0.984 | locus YDR502C, strain sam2, active compounds read low 0.998 | locus YEL003W, strain gim4, active compounds read low 0.978 | locus YEL037C, strain rad23, active compounds read low 0.984 | locus YEL061C, strain CIN8 (second series), active compounds read low 0.972 | locus YER015W, strain faa2, active compounds read low 0.975 | locus YER016W, strain bim1, active compounds read low 0.988 | locus YER110C, active compounds read low 0.983 | locus YER111C, strain swi4, active compounds read low 0.975 | locus YER155C, strain BEM2 (second series), active compounds read low 1 | locus YER155C, strain BEM2, active compounds read low 1.01 | locus YER167W, strain BCK2, active compounds read low 1.02 | locus YFR010W, strain ubp6, active compounds read low 0.971 | locus YGL078C, strain dbp3, active compounds read low 0.982 | locus YGL086W, strain mad1, active compounds read low 0.988 | locus YGL167C, strain pmr1, active compounds read low 0.989 | locus YGL173C, strain kem1, active compounds read low 0.98 | locus YGL227W, strain vid30, active compounds read low 0.98 | locus YGL240W, strain doc1, active compounds read low 0.968 | locus YGL248W, strain PDE1, active compounds read low 1 | locus YGL253W, strain hxk2, active compounds read low 0.948 | locus YGR078C, strain PAC10, active compounds read low 1 | locus YGR135W, strain pre9, active compounds read low 0.969 | locus YGR252W, strain gcn5, active compounds read low 0.97 | locus YHR013C, strain ard1, active compounds read low 0.973 | locus YHR027C, strain rpn1, active compounds read low 0.983 | locus YHR030C, strain SLT2, active compounds read low 1.01 and 0.99 | locus YHR079C, strain IRE1 (second series), active compounds read low 0.988 | locus YHR079C, strain IRE1, active compounds read low 0.987 | locus YHR094C, strain hxt1, active compounds read low 0.987 | locus YHR129C, strain ARP1, active compounds read low 1.01 | locus YHR142W, strain chs7, active compounds read low 0.964 | locus YHR200W, strain rpn10, active compounds read low 0.989 | locus YIL066C, strain RNR3, active compounds read low 1.02 | locus YIL073C, strain SPO22, active compounds read low 0.988 | locus YIL125W, strain kgd1, active compounds read low 0.991 | locus YIR030C, strain dcg1, active compounds read low 0.975 | locus YJL092W, strain hpr5, active compounds read low 0.971 | locus YJL095W, strain BCK1 (second series), active compounds read low 0.982 | locus YJL095W, strain BCK1, active compounds read low 0.986 and 0.978 | locus YJL115W, strain asf1, active compounds read low 0.987 | locus YJL129C, strain trk1, active compounds read low 0.956 | locus YJL134W, strain LCB3, active compounds read low 1.01 | locus YJL154C, strain vps35, active compounds read low 0.99 | locus YJL164C, strain tpk1, active compounds read low 1.01 | locus YJL166W, strain qcr8, active compounds read low 0.98 | locus YJL168C, strain set2, active compounds read low 0.98 | locus YJL187C, strain SWE1 (second series), active compounds read low 0.997 | locus YJL187C, strain SWE1, active compounds read low 0.983 | locus YJR043C, strain POL32, active compounds read low 1.03 | locus YJR066W, strain TOR1, active compounds read low 0.946 | locus YKL009W, strain mrt4, active compounds read low 0.985 | locus YKL068W, active compounds read low 1 | locus YKL085W, strain MDH1 (second series), active compounds read low 0.993 | locus YKL085W, strain MDH1, active compounds read low 0.993 | locus YKL160W, strain elf1, active compounds read low 1.02 | locus YKR001C, strain vps1, active compounds read low 0.997 | locus YKR026C, strain gcn3, active compounds read low 0.977 | locus YKR091W, strain srl3, active compounds read low 0.983 | locus YLL001W, strain dnm1, active compounds read low 1 | locus YLL026W, active compounds read low 0.971 | locus YLL041C, strain sdh2, active compounds read low 0.976 | locus YLR027C, strain aat2, active compounds read low 0.968 | locus YLR039C, strain RIC1, active compounds read low 0.952 | locus YLR058C, strain SHM2, active compounds read low 1.01 | locus YLR102C, strain apc9, active compounds read low 0.982 | locus YLR113W, strain HOG1, active compounds read low 0.969 | locus YLR221C, strain rsa3, active compounds read low 0.975 | locus YLR258W, strain gsy2, active compounds read low 0.98 | locus YLR262C, strain YPT6 (second series), active compounds read low 1.01 | locus YLR268W, strain sec22, active compounds read low 1.01 | locus YLR320W, strain mms22, active compounds read low 0.993 | locus YLR330W, strain CHS5, active compounds read low 1.01 | locus YLR342W, strain FKS1, active compounds read low 0.977 | locus YLR357W, strain rsc2, active compounds read low 1 | locus YLR370C, strain arc18, active compounds read low 0.958 | locus YLR371W, strain rom2, active compounds read low 0.992 | locus YLR384C, strain iki3, active compounds read low 0.986 | locus YLR418C, strain cdc73, active compounds read low 0.955 | locus YML016C, strain PPZ1, active compounds read low 1.01 | locus YML032C, strain rad52, active compounds read low 1 | locus YML120C, strain ndi1, active compounds read low 0.959 | locus YML124C, strain tub3, active compounds read low 0.983 | locus YMR058W, strain fet3, active compounds read low 0.986 | locus YMR078C, strain ctf18, active compounds read low 0.985 | locus YMR125W, strain sto1, active compounds read low 0.993 | locus YMR129W, active compounds read low 0.992 | locus YMR205C, strain PFK2, active compounds read low 1.04 | locus YMR223W, strain ubp8, active compounds read low 0.971 | locus YMR231W, strain pep5, active compounds read low 0.948 | locus YMR263W, strain SAP30, active compounds read low 1.02 | locus YMR307W, strain GAS1, active compounds read low 0.922 | locus YNL067W, strain RPL9B, active compounds read low 0.999 | locus YNL071W, strain lat1, active compounds read low 0.987 | locus YNL153C, strain GIM3, active compounds read low 1 | locus YNL183C, strain NPR1, active compounds read low 0.962 | locus YNL209W, strain ssb2, active compounds read low 1.01 | locus YNL233W, strain BNI4, active compounds read low 0.992 | locus YNL248C, strain rpa49, active compounds read low 0.98 | locus YNL250W, strain rad50, active compounds read low 0.984 | locus YNL271C, strain bni1, active compounds read low 0.995 | locus YNL298W, strain CLA4, active compounds read low 1 | locus YNL307C, strain MCK1, active compounds read low 0.991 | locus YNL322C, strain KRE1 (second series), active compounds read low 0.962 | locus YNR049C, strain mso1, active compounds read low 0.981 | locus YNR052C, strain pop2, active compounds read low 0.983 | locus YOL006C, strain TOP1, active compounds read low 1.03 | locus YOL012C, strain htz1 0.912 | locus YOL147C, strain pex11, active compounds read low 0.989 | locus YOR001W, strain rrp6, active compounds read low 0.95 | locus YOR061W, strain CKA2, active compounds read low 1.01 | locus YOR069W, strain VPS5, active compounds read low 1 | locus YOR070C, strain gyp1, active compounds read low 0.984 | locus YOR080W, strain dia2, active compounds read low 0.963 | locus YOR083W, strain WHI5, active compounds read low 1.02 | locus YOR106W, strain vam3, active compounds read low 0.989 | locus YOR136W, strain idh2, active compounds read low 0.998 | locus YOR144C, strain elg1, active compounds read low 0.993 | locus YOR184W, strain ser1, active compounds read low 1.02 | locus YOR231W, strain MKK1, active compounds read low 0.998 | locus YOR265W, strain rbl2, active compounds read low 0.966 | locus YOR270C, strain vph1, active compounds read low 0.951 | locus YOR290C, strain snf2, active compounds read low 0.974 | locus YOR316C, strain cot1, active compounds read low 0.981 | locus YPL051W, strain arl3, active compounds read low 0.987 | locus YPL078C, strain atp4, active compounds read low 1.01 | locus YPL106C, strain sse1, active compounds read low 1.02 | locus YPL240C, strain hsp82, active compounds read low 0.967 | locus YPL241C, strain CIN2, active compounds read low 1.01 | locus YPL256C, strain CLN2, active compounds read low 0.967 | locus YPR119W, strain clb2, active compounds read low 0.981 | locus YPR141C, strain kar3, active compounds read low 0.987 | locus YPR163C, strain tif3, active compounds read low 0.994 | locus YPR167C, strain met16, active compounds read low 0.983 | strain wtn01, active compounds read low 1.02
